# Data reported in PubChem BioAssay (NCI).
# Compounds without any hit were thinned out: in the full panel of roughly 83,000, 20% have a hit.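 96-well plates, one dose, 48 hours. Percent growth reported; active if below 10.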 Unmarked numbers belong to inactive results. The source made the active and inactive calls.
# Tests used:
# Assay in all cases: NCI-60 one-dose screen, 48 h (100 = growth as untreated, 0 = no growth, -100 = all killed)
# Conditions in all cases: 10 µM unless noted
# [1] = test system: SR leukemia
# [2] = test system: RPMI-8226 leukemia
# [3] = test system: OVCAR-8 ovarian
# [4] = test system: OVCAR-5 ovarian
# [5] = test system: OVCAR-4 ovarian
# [6] = test system: SK-OV-3 ovarian
# [7] = test system: IGROV1 ovarian
# [8] = test system: OVCAR-3 ovarian
# [9] = test system: HS 578T breast
# [10] = test system: NCI/ADR-RES ovarian
# [11] = test system: T-47D breast
# [12] = test system: BT-549 breast
# [13] = test system: MDA-MB-435 melanoma
# [14] = test system: SW-620 colon
# [15] = test system: MCF7 breast
# [16] = test system: HCT-116 colon
# [17] = test system: HCC-2998 colon
# [18] = test system: KM12 colon
SMILES,growth [1],growth [2],growth [3],growth [4],growth [5],growth [6],growth [7],growth [8],growth [9],growth [10],growth [11],growth [12],growth [13],growth [14],growth [15],growth [16],growth [17],growth [18]
COc1ccc2c(c1)oc1c(C)c3c(c(C)c12)C(=O)N(CCN1CCOCC1)C3=O,85.8%,92.2%,92%,92.6%,103%,114%,91.4%,106%,102%,104%,106%,97.6%,105%,93%,109%,83%,111%,96.1%
COc1cc2cc(CN3CCN(c4nccc(-c5ccc6ccccc6c5)n4)CC3)c(=O)[nH]c2cc1OC,-23.1% (active),61.2%,28.9%,102%,53.4%,99.6%,92%,39%,95.4%,85.9%,81.5%,95.6%,91.1%,-55% (active),42.8%,-25.4% (active),101%,83.4%
Cc1c(C(=O)NCCC(=O)NO)sc2ncnc(Nc3ccc(NC(=O)Nc4cccc(C(F)(F)F)c4)cc3)c12,101%,102%,102%,104%,105%,115%,102%,112%,93.5%,103%,101%,137%,103%,104%,89.2%,108%,112%,100%
OC(c1ccc(F)c(C(F)(F)F)c1)c1cnccc1NC1CCCCC1 (centres undefined),16.6%,16.9%,81.8%,85.3%,64.8%,103%,70%,72.3%,77.3%,74.7%,41.5%,90.5%,78.5%,58.3%,58.4%,36.4%,-51% (active),70.6%
c1ccc2c(-c3nccs3)c[nH]c2c1,86%,104%,106%,97.3%,110%,99.7%,101%,103%,98.3%,103%,96.3%,86.6%,101%,99.1%,79.8%,95.7%,107%,96.3%
CC(=O)[C@@H]1CC[C@]2(C(N)=O)CC[C@]3(C)[C@H](CC[C@@H]4[C@@]5(C)CCCNC(C)(C)[C@@H]5CC[C@]43C)[C@@H]12,43.7%,61.7%,98%,91.5%,84.6%,108%,93.6%,89.3%,84.4%,90.6%,93.9%,87.1%,83.9%,–,72.1%,65.1%,92%,90.5%
Cc1ccc(-n2cc(-c3ccccc3)c3c2N=NN2CCN=C32)cc1,86%,93.4%,107%,101%,97.2%,104%,88.5%,106%,100%,102%,93.5%,125%,101%,92.5%,98.7%,95.8%,111%,102%
C=C1C(=O)O[C@H]2[C@H]1CC/C(COC(=O)NCC(C)c1ccc(CC(C)C)cc1)=C\CC[C@@]1(C)O[C@@H]21 (some centres undefined),-2.59% (active),-35.7% (active),-51% (active),62.4%,-43.8% (active),100%,-69.5% (active),-85.5% (active),16%,28.6%,-50% (active),-42.4% (active),-88.7% (active),-58.7% (active),13.7%,-83% (active),59.5%,-3.31% (active)
O=C1c2cccc3c(-c4ccc5c(c4)ncn5C4CCCCC4)ccc(c23)C(=O)N1c1nc2ccccc2s1,81%,75.6%,98%,102%,79.1%,95%,92.3%,89.8%,92.9%,91.3%,72.6%,95.8%,100%,108%,69%,84.4%,93%,83.8%
Cn1cc(CC2CC(=O)N(c3ccccc3)C2=O)sc1=NC(=O)c1ccccc1 (centres undefined),96%,105%,104%,95.2%,103%,97.1%,93.1%,99.2%,89.8%,97.5%,91.1%,87.2%,101%,–,99.2%,96.9%,100%,98.6%
COc1cc(-c2csc(NC(=O)c3cc(F)cc(C(F)(F)F)c3)n2)cc(OC)c1OC,16.1%,-4.32% (active),37.7%,82.7%,58.7%,54.3%,43.8%,12.2%,20%,49.8%,19.3%,41.2%,-16.2% (active),–,20.9%,16.5%,72.2%,26.6%
COc1ccc(/C=C(\C#N)n2nc3cccc(F)c3n2)cc1,82.4%,102%,100%,108%,101%,108%,96.8%,109%,104%,104%,90.5%,109%,77.4%,103%,89.5%,101%,107%,93.7%
CCOC(=O)CSc1nc2ccccc2c(=O)n1Cc1ccc(S(N)(=O)=O)cc1,99.6%,98.2%,101%,97.5%,116%,107%,105%,112%,97.9%,104%,102%,105%,102%,98.6%,96.7%,102%,109%,104%
COc1ccc(/C=C/c2nc(Nc3ccc(S(=O)(=O)Nc4cc(C)on4)cc3)c3ccccc3n2)cc1,45.4%,67.9%,61.3%,71.1%,73.4%,77.4%,78%,83.7%,80.3%,75.7%,37.4%,85.8%,39.3%,70%,32.1%,68.1%,69.6%,49%
C=C(C)[C@@H]1CC[C@]2(C(=O)N[C@H](CO)Cc3ccccc3)CC[C@]3(C)[C@H](CC[C@@H]4[C@@]5(C)CCCNC(C)(C)[C@@H]5CC[C@]43C)[C@@H]12,-56.8% (active),-49.3% (active),-76.3% (active),-93.5% (active),-80.9% (active),-96.2% (active),-78.8% (active),-95.9% (active),-60.5% (active),-67.6% (active),-58% (active),-88.1% (active),-93.6% (active),–,-69.7% (active),-94.8% (active),-84.7% (active),-80.7% (active)
O=C(Nc1cccc(C(=O)N2CCc3ccc(Cl)cc32)c1)c1ccco1,20.4%,34.6%,51.5%,70.7%,70.5%,82.6%,31.1%,18.2%,28.9%,24.2%,33.6%,37.2%,-2.72% (active),29.8%,21.6%,18.9%,68%,33.6%
